From ChEMBL document CHEMBL3988442, “University of Dundee, Small-Polar-MMV Screening Library” (2021) come the findings set out here.

Holding throughout (parameters): scale not given: direction of the effect not stated beside the values
The target of assay [1] is Protein translocase subunit SecA (Escherichia coli (strain K12)) (UniProt P10408). Put plainly: Assay to Identify E. coli SecA ATPase Inhibitors. In kind it is functional. The following applies: 30 µM.
Assay [2] deals with T1, Ubiquitin-activating enzyme e1, putative (Leishmania donovani (strain BPK282A1)) (UniProt E9BSI1).
T1 sequence (whole entry): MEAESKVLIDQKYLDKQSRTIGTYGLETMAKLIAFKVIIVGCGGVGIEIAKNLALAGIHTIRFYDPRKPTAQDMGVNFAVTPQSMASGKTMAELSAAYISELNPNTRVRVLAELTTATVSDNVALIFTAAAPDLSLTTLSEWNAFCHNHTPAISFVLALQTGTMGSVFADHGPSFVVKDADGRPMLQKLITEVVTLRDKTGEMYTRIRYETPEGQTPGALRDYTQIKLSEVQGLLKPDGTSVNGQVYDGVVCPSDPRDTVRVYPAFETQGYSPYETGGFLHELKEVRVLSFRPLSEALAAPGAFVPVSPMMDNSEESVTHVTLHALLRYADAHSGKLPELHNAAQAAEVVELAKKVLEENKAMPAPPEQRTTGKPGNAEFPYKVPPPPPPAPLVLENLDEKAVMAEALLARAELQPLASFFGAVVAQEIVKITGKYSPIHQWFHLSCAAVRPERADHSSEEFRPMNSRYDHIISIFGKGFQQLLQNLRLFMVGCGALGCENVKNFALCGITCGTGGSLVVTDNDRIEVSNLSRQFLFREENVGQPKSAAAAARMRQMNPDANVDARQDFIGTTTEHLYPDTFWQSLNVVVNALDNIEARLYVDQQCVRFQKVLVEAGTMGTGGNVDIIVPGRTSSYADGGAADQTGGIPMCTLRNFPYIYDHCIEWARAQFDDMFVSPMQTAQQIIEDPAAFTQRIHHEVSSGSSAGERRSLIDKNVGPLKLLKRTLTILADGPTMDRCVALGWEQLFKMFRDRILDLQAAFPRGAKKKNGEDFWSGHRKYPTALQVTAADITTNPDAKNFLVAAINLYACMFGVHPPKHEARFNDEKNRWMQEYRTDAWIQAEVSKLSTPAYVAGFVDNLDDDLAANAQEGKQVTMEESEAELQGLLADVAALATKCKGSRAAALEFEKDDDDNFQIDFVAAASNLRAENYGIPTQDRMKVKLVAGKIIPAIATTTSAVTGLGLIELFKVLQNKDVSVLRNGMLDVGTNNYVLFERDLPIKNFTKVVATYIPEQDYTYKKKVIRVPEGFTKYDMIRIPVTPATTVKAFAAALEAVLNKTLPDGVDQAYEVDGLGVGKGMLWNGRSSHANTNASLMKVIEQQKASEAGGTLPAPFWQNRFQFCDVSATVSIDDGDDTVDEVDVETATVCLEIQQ
Put plainly: Leishmania donovani Ubiquitin Activating Enzyme (LdE1). The assay is classed as functional. The conditions noted are these: 30 µM.

In assay [3] the target is AMP-activated protein kinase, AMPK (Homo sapiens) (UniProt P54646+O43741+P54619+Q9UGJ0+Q9Y478+Q13131+Q9UGI9). Put plainly: AMP-dependent Kinase enzyme assay. An in vitro enzyme assay that detects ADP turnover that is directly proportional to AMPK activity. This uses naive AMPK that is activated during the assay with MK-8722. In kind it is functional. The following applies: 30 µM.

The target in assay [4] is Sialic acid-binding Ig-like lectin 9 (Homo sapiens) (UniProt Q9Y336). Put plainly: Hs-Siglec9 ALPHAscreen SOP 20170721. The conditions noted are these: 10 µM. In general terms: In Alpha technology, singlet oxygen from a donor bead excites a nearby acceptor bead.
Sequence of Sialic acid-binding Ig-like lectin 9 (Homo sapiens) (Q9Y336 whole entry): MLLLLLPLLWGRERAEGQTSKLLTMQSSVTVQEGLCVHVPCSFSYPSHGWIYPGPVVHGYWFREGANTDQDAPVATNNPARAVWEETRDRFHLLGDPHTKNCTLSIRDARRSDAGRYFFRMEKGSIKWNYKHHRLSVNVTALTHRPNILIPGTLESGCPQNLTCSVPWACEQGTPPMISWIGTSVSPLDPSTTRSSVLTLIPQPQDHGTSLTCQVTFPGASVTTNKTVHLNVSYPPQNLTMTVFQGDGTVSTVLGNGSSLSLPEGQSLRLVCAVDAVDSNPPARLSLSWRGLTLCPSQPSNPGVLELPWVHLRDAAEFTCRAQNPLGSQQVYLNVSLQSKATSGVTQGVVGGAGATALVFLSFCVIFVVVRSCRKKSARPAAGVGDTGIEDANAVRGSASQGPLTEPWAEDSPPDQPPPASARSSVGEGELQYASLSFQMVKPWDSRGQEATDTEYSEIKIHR
A further assay concerns Trypanosoma cruzi. Nature of the assay: Trypanosoma cruzi phosphomannomutase and mannose-1-phosphate guanylyltransferase assay. The assay is classed as functional. The conditions noted are these: 10 µM.
Assay [5] concerns the target T2, Arginase-2, mitochondrial (Homo sapiens) (UniProt P78540).
T2 sequence (whole entry): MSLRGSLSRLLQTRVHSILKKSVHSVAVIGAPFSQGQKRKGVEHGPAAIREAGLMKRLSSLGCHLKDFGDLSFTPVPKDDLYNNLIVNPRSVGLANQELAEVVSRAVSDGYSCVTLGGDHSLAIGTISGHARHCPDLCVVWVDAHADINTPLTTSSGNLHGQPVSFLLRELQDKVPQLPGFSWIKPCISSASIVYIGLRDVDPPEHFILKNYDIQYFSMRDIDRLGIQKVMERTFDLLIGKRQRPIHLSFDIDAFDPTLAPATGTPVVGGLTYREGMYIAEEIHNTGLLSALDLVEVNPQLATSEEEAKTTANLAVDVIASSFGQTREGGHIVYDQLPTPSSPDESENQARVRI
Put plainly: in vitro enzyme assay to detect the production of urea directly proportional to the activity of Arginase II. Further: in the data most compounds retested in dose-response had high values. The assay is classed as functional. The following applies: 33.3 µM.

For assay [6], the target named is T3, Proteasome subunit beta (Trypanosoma cruzi) (UniProt O96673).
T3 sequence (whole entry): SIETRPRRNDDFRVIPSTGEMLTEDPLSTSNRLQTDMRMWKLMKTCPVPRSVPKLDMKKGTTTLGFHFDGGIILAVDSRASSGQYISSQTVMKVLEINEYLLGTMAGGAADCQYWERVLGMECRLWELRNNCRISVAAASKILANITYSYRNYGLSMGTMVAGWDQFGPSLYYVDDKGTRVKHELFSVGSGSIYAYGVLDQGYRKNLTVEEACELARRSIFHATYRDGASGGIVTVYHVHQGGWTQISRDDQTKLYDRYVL
Nature of the assay: Trypanosoma cruzi proteasome chymotrypsin-like activity (TcProtChymo) assay. Further: in the data most compounds retested in dose-response had high values. In kind it is functional. The conditions noted are these: 9.37 µM.

The species entered for the next assay is Homo sapiens. Nature of the assay: To identify inhibition of the IFN signalling (Jak-Stat) pathway via expression of an eGFP reporter gene under the control of an IFN-stimulated response element (ISRE) containing MxA promoter. The assay is classed as functional. The conditions noted are these: 30 µM. In general terms: In a reporter assay the amount or activity of a reporter protein is the signal.

Assay [7] concerns the target T4, Tyrosyl-tRNA synthetase, putative (Trypanosoma cruzi (strain CL Brener)) (UniProt Q4DSP6).
T4 sequence (whole entry): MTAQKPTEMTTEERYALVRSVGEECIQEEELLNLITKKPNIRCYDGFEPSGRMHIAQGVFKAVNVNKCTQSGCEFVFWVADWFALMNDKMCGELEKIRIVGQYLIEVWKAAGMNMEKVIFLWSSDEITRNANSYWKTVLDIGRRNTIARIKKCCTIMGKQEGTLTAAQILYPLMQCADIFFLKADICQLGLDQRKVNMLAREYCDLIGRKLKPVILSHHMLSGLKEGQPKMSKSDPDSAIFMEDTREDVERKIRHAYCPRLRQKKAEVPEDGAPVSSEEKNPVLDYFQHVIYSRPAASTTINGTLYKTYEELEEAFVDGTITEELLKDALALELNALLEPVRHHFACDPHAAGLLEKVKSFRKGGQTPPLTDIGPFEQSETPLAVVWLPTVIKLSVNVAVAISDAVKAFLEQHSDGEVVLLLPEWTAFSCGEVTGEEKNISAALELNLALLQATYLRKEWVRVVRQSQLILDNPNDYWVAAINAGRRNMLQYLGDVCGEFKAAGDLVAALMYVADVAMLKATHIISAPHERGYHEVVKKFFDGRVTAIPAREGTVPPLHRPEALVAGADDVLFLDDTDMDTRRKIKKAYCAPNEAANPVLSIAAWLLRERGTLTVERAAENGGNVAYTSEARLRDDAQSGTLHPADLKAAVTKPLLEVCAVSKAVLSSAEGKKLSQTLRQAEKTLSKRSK
Nature of the assay: Trypanosoma cruzi tyrosyl tRNA synthetase (TcYRS) _High Tyrosine SOP. Further: in the data most compounds retested in dose-response had high values. The following applies: 30 µM. The assay is classed as functional.

The target of assay [8] is T4, Tyrosyl-tRNA synthetase, putative (Trypanosoma cruzi (strain CL Brener)). Nature of the assay: Trypanosoma cruzi tyrosyl tRNA synthetase (TcYRS) SOP. The conditions noted are these: 30 µM. The assay is classed as functional.
Assay [9] addresses Chromo domain-containing protein 1 (Saccharomyces cerevisiae (strain ATCC 204508 / S288c) (Baker's yeast)) (UniProt P32657). Put plainly: ScCHD-1 Enzyme Inhibition Assay. Further: in the data most compounds retested in dose-response had high values. In kind it is functional. The following applies: 30 µM.

For some of these results: Measured potencies and affinities stand elsewhere.

Sequence of Protein translocase subunit SecA (Escherichia coli (strain K12)) (P10408 whole entry): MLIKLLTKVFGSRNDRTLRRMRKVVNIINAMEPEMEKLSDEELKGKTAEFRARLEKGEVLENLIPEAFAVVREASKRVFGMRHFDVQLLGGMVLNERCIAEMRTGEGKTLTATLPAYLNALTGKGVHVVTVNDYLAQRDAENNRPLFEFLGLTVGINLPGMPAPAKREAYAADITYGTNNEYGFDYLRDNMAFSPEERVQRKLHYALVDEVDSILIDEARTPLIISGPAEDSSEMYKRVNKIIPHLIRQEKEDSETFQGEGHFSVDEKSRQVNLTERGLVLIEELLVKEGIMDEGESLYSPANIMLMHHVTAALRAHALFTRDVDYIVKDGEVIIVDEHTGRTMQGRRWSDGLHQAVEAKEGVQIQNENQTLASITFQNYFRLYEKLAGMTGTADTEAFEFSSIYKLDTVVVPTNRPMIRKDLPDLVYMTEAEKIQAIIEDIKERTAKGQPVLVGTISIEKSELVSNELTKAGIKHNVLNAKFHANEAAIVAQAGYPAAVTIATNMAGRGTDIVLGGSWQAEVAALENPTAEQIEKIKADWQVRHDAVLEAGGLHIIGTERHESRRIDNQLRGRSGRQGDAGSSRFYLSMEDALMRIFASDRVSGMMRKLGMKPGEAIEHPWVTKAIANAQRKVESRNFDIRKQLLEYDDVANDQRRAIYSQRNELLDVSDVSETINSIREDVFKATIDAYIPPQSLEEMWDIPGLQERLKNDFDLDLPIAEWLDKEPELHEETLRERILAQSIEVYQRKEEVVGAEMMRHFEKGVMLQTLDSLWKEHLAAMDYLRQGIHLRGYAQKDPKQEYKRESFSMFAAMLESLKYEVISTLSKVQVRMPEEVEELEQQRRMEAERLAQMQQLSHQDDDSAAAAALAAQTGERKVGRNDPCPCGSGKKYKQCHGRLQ
Sequence of Chromo domain-containing protein 1 (Saccharomyces cerevisiae (strain ATCC 204508 / S288c) (Baker's yeast)) (P32657 whole entry, the tested form may be a part): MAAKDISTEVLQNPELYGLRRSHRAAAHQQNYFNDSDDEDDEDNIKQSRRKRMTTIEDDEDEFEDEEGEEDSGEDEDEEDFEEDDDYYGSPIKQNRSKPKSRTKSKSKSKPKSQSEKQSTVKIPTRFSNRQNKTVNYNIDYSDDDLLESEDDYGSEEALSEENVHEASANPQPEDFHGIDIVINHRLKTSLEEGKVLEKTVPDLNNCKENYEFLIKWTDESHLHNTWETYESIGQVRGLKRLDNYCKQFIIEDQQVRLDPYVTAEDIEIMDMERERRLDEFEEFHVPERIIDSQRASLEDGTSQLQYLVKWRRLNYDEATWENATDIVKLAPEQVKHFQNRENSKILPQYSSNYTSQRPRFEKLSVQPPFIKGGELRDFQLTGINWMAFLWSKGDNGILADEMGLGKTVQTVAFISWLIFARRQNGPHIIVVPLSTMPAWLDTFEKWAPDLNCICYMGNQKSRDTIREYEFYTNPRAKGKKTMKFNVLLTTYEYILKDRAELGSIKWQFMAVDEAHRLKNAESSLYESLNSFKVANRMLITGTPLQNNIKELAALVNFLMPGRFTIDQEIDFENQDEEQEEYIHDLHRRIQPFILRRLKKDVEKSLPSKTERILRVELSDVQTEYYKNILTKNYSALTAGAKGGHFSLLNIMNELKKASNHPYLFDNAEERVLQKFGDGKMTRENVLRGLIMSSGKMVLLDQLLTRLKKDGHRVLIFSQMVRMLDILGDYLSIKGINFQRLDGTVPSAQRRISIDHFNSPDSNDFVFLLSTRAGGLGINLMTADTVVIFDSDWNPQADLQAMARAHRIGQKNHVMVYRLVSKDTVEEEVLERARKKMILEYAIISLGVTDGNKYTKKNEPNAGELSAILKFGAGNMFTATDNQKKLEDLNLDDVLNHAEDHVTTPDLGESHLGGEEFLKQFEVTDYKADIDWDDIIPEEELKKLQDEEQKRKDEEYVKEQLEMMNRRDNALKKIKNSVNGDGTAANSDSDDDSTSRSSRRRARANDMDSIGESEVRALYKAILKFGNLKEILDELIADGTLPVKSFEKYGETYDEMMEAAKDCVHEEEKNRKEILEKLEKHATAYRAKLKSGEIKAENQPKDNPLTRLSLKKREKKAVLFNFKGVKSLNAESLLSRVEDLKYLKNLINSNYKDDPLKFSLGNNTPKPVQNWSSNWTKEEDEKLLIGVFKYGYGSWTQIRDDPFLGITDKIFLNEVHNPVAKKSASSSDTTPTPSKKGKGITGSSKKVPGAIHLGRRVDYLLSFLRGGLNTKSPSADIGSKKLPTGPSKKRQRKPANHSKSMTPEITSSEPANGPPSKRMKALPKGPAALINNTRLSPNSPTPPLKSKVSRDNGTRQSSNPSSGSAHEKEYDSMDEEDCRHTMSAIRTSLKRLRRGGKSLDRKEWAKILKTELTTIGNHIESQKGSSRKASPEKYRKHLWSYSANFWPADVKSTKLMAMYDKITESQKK

Take `CC(C)C1CN(C(=O)c2ccc(C(N)=O)cc2)CCS1` (stereo not drawn): the Percent Effect in assay [1] was -4.2%; in [2], 5.2%; in [3], 1.75%; in assay [4], 3.92%; in the assay on Trypanosoma cruzi it was -6.2%; in assay [5] it was -4.14%. Also, the Percent Effect in [6] is 6.49%; in the assay filed under Homo sapiens, 6.03%; in [7] it was 2.15%; in [8] it was 6.17%; in assay [9], 0.585%.

As for `Cc1cnn(CCC(=O)N2C[C@H]3CC[C@@H]2CN(CC(=O)N(C)C)C3)c1`, the Percent Effect in assay [1] was 0.243%; in assay [2] it was 13.5%; in assay [3], -6.36%; in assay [4], 7.46%; in the assay with Trypanosoma cruzi it was 7.34%; in [5] it was 1.91%. Also, the Percent Effect in [6] was 17.6%; in the assay listed under Homo sapiens, 5.29%; in assay [7], 5.82%; in assay [8] it was 17.1%; in [9] it was -2.52%.

Turning to `O=C(c1ccsc1)N1CC(C(=O)N2CCOCC2)C2(CCOCC2)C1` (stereo not drawn), the Percent Effect is -0.06% in [1]; 2.6% in assay [2]; 3.52% in [3]; 3.83% in assay [4]; -6.21% with Trypanosoma cruzi; -3.23% in assay [5]. Also, the Percent Effect in assay [6] was 16.5%; in the assay filed under Homo sapiens, 7.29%; in assay [7], -29.6%; in [8], -1.28%; in [9], -0.146%.

Take `Cn1cc(CN2CC3(CCN(C(=O)c4ccoc4)C3)C2)cn1`: the Percent Effect in [1] is -1.29%; in assay [2], -2.74%; in [3] it was 4.12%; in [4], -0.00343%; in the assay with Trypanosoma cruzi, -3.77%; in assay [5] it was -1.6%. For the same molecule, the Percent Effect is 10.2% in assay [6]; 15.8% in the assay filed under Homo sapiens; -1.04% in assay [7]; -1.24% in [8]; -6.08% in [9].

Take `O=C1COC2(COCCN(Cc3cccnc3)C2)CN1c1ccoc1` (stereo not drawn): the Percent Effect in assay [1] was -0.625%; in assay [2], 5.2%; in assay [3], 2.84%; in assay [4] it was 0.684%; in the assay on Trypanosoma cruzi, -10.6%; in [5], 7.1%. Further, the Percent Effect in assay [6] is 4.87%; in the assay listed under Homo sapiens, 8.52%; in assay [7], 0%; in assay [8], 1.28%; in [9], -1.12%.

Regarding `c1cnc(N2C[C@H]3CCN(c4cccnc4)C[C@H]3C2)nc1`, the Percent Effect in [1] is -6.23%; in assay [2], -5.41%; in assay [3], -3.42%; in assay [4] it was -2.92%; in the assay on Trypanosoma cruzi, -2.15%; in [5], -0.417%. Further, the Percent Effect in assay [6] was determined as 26.1%; in the assay filed under Homo sapiens, 6.67%; in assay [7], 5.94%; in assay [8], 13.4%; in assay [9], 7.23%.

With `CC(C)NS(=O)(=O)c1cc(C(=O)O)cc(-c2ccc(CN(C)C)cc2)c1`, the Percent Effect is -8.02% in assay [1]; 0% in assay [2]; 5.48% in assay [3]; -7.27% in assay [4]; -3.81% in the assay on Trypanosoma cruzi; -0.248% in assay [5]. The Percent Effect in assay [6] is 13.7%; in the assay listed under Homo sapiens, 0.283%; in assay [7] it was 0%; in assay [8] it was 1.24%; in assay [9], -4.61%.

Consider `c1ccc(CN2CCN(Cc3cscn3)CC2)cc1`, for which the Percent Effect in assay [1] is -3.29%; in assay [2] it was 15.6%; in assay [3], 2.52%; in [4] it was 7.55%; with Trypanosoma cruzi, 0.49%; in assay [5], 3.58%. The Percent Effect in assay [6] is 7.2%; in the assay filed under Homo sapiens, 7.07%; in [7], 8.57%; in assay [8] it was 18.8%; in [9] it was -19.7%.
